The panel holds about 79,000 compounds, 15% with a hit somewhere; the sample as a whole holds those more often. No stated cut-off is given here; in the data, active means growth inhibition above about 70%; inactive means the rest.
What was measured:
[1] = NCI Yeast Anticancer Drug Screen. Data for the rad50 strain (AID 155);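 further: 0% = growth of vehicle-only cultures of the same strain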; details: S. cerevisiae rad50 strain growth inhibition; at 50.0 µM; stronger effect = higher value
In short: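 Readout: growth inhibition relative to vehicle-treated cultures. Compound exposure was carried out in a genetically defined yeast strain deficient in DNA damage repair.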

[2] = NCI Yeast Anticancer Drug Screen. Data for the mec2-1 strain (AID 157); details: S. cerevisiae mec2-1 strain, at 50.0 µM, stronger effect = higher value
In short: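 Compounds were applied to mec2-1 yeast cells. Their growth was then compared with that of vehicle-treated cultures to give growth inhibition.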

[3] = NCI Yeast Anticancer Drug Screen. Data for the sgs1 mgt1 strain (AID 161);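 further: 0% = growth of cultures given vehicle only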; details: S. cerevisiae sgs1 mgt1 strain, at 50.0 µM, stronger effect = higher value
In short: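 Percent growth inhibition was derived by comparing compound-exposed mutant yeast with vehicle-exposed cultures. The strain carries alterations in DNA damage repair.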

[4] = NCI Yeast Anticancer Drug Screen. Data for the cln2 rad14 strain (AID 165);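 further: 0% = growth equal to vehicle treated cultures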; details: S. cerevisiae cln2 rad14 strain, at 50.0 µM, stronger effect = higher value
In short: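 Strain: cln2 rad14 yeast, altered in cell cycle control and DNA damage repair. Read-out: growth inhibition vs vehicle.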

[5] = NCI Yeast Anticancer Drug Screen. Data for the bub3 strain (AID 167); details: S. cerevisiae bub3 mutant strain, at 50.0 µM, stronger effect = higher value
In short: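 Readout: yeast growth inhibition, expressed relative to vehicle-only wells. The test organism is a mutant strain from a panel with lesions in DNA repair or checkpoint genes.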

[6] = NCI Yeast Anticancer Drug Screen. Data for the mlh1 rad18 strain (AID 175); details: S. cerevisiae mlh1 rad18 strain growth inhibition; at 50.0 µM; stronger effect = higher value
In short: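 A repair-deficient yeast strain is exposed to test compound, and growth is scored relative to vehicle-treated controls.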

Measured: growth inhibition

CCOC(=O)c1cnc(=S)n(CCC(C)C)c1N
inactive: [1] -11.2% | [2] 8.25% | [3] 12.7% | [4] -40.5% | [5] 2.9% | [6] 4.95%

CCOC(=O)C(Cl)Cc1ccccc1 (stereo not given)
inactive: [1] 4.75% | [2] 13.4% | [3] 13.4% | [4] 5.45% | [5] -5.15% | [6] 1.9%

C[C@@H]1C[C@@H]2C(=O)N(c3ccccc3)C(=O)[C@@H]2c2[nH]c3ccc(Br)cc3c21
inactive: [1] 0.2% | [2] -12.6% | [3] 15.8% | [4] 0.25% | [5] -7.95% | [6] -20.1%

Cc1cccc(NC(=O)c2ccc(Cl)c(Cl)c2)c1
inactive: [1] 11.3% | [2] 13.7% | [3] -0.25% | [4] -65.6% | [5] 30.4% | [6] -8.65%

COC(=O)/C=C(\C)Nc1cccc([N+](=O)[O-])c1
inactive: [1] -15.2% | [2] -0.65% | [3] -18.9% | [4] -36.9% | [5] -0.75% | [6] -7.3%

NC(=S)Nc1c(Cl)cc(Cl)cc1Cl
inactive: [1] 44% | [2] -8.9% | [3] 33.4% | [4] 8.6% | [5] 17.3% | [6] 12.3%

CCCC(=O)Nc1ccc(N=Nc2ccccc2)cc1
inactive: [1] 8.15% | [2] 43.4% | [3] 58.3% | [4] -15.9% | [5] 46.1% | [6] 57.5%

OCC(OC/C=C/CCl)c1ccc(Cl)cc1 (stereo not given)
inactive: [1] -6.75% | [2] 8.7% | [3] 0.2% | [4] -0.15% | [5] -9.5% | [6] -15.9%

CC1=C(C(=O)NC(C)(C)C)CC(C(=O)NC(C)(C)C)C(C)N1 (stereo not given)
inactive: [1] -21.4% | [2] -25.8% | [3] -17.6% | [4] 2.45% | [5] -3.2% | [6] -18.2%

CCCCNC(=O)Nc1nc2ccccc2s1
inactive: [1] 25.3% | [2] 2.15% | [3] 11.5% | [4] 38% | [5] -3% | [6] -1.7%

O=c1n(-c2ccc(Cl)c(Cl)c2)c(=O)n(-c2ccc(Cl)c(Cl)c2)c(=O)n1-c1ccc(Cl)c(Cl)c1
inactive: [1] 3.5% | [2] 5.25% | [3] 9.35% | [4] -44.1% | [5] -3.85% | [6] 4.3%

NC(=O)Cc1[nH]ccc1C(=O)O
inactive: [1] 9.4% | [2] -9.75% | [3] -0.05% | [4] -18.6% | [5] -4.15% | [6] 12.1%

C/C(=C/c1c(C)[nH]c(=O)[nH]c1=O)C(=O)O
inactive: [1] 10.9% | [2] 13.6% | [3] -3.75% | [4] -29.8% | [5] 8.75% | [6] -3.75%

CC(=O)N(C(C)=O)N1C(=O)C2C3C=CC(C4CC34)C2C1=O (stereo not given)
inactive: [1] 30.2% | [2] 17% | [3] 15.8% | [4] 19.6% | [5] 2.95% | [6] 23.4%

CCCOC1NC(=O)Oc2ccccc21 (stereo not given)
inactive: [1] -14.8% | [2] -6.1% | [3] -0.9% | [4] -30.4% | [5] -1.55% | [6] 13.8%

CC(=O)OC1CC[C@@]2(C)C(CC[C@]3(C)C2CC=C2[C@@H]4C(C)[C@H](C)CCC4(C)CCC23C)[C@@]1(C)C(=O)O (stereo not given in full)
inactive: [1] 1.05% | [2] 14.8% | [3] 16.4% | [4] 3.25% | [5] 48.1% | [6] 16.4%

C1=CCc2cc3c(cc2=C1)C=c1ccccc1=3
inactive: [1] -12.3% | [2] -19.4% | [3] -11.2% | [4] -5.9% | [5] -8.2% | [6] -19.4%

CCOC(=O)CC1(O)Oc2cc3c(cc2C(c2cc(OC)c(OC)c(OC)c2)C1C(=O)OCC)OCO3 (stereo not given)
inactive: [1] -0.75% | [2] -5.9% | [3] -21.6% | [4] -0.55% | [5] -1.45% | [6] 10.2%

CC1CC(C)NC(=O)N1 (stereo not given)
inactive: [1] -13% | [2] 13.5% | [3] -13.9% | [4] 16.1% | [5] 15.8% | [6] 0.4%

CCCCCCCCCCCCC(O)C(=O)O (stereo not given)
inactive: [1] 12.3% | [2] -17.9% | [3] 10.2% | [4] 12.8% | [5] 35.7% | [6] -39.7%

O=[N+]([O-])c1ccc(/C=C/c2ccc([N+](=O)[O-])cc2S(=O)(=O)O)c(S(=O)(=O)O)c1
inactive: [1] 25.8% | [2] -9.6% | [3] 30.8% | [4] 5.45% | [5] 32.9% | [6] 32%

NC(=O)NC(=O)C1C2CC3OC(=O)C1C3C2 (stereo not given)
inactive: [1] 13.6% | [2] -4.35% | [3] -3.2% | [4] -37.9% | [5] 2.45% | [6] 20.9%

CNC(=O)NC(c1cc(OC)c(O)c(OC)c1)c1cc2c(cc1O)OCO2 (stereo not given)
inactive: [1] 29.5% | [2] 38.8% | [3] 11.8% | [4] 9.6% | [5] 8.05% | [6] 44.6%

c1ccc2c(c1)[nH]c1c2ncc2[nH]c3ccccc3c21
inactive: [1] -2.7% | [2] 2.85% | [3] -7.35% | [4] -60.2% | [5] -1.8% | [6] 7.25%

C=CCOC(=O)Nc1cc(Cl)ccc1C
inactive: [1] 3.9% | [2] 1.2% | [3] -8.5% | [4] -9.25% | [5] -1.55% | [6] -9.8%

CCOc1nc(N)nc(C)c1N=Nc1cccc([N+](=O)[O-])c1
inactive: [1] 20.9% | [2] 8.55% | [3] 7% | [4] -7.35% | [5] 36% | [6] 32%

Cc1cc(=O)[nH]c(=O)[nH]1
inactive: [1] 5.85% | [2] -7.55% | [3] -16.6% | [4] -4.15% | [5] -17.7% | [6] -5.4%

COc1cc2oc3c(C)c(=O)cc4oc(-c5ccccc5)cc(c2c2c1CCC(c1ccccc1)O2)c43 (stereo not given)
inactive: [1] -23.6% | [2] -5.9% | [3] -20.1% | [4] 4.35% | [5] -20.2% | [6] -0.7%

O=[N+]([O-])c1ccccc1C=Nc1ccc2nc(SCc3ccccc3)sc2c1
inactive: [1] 8.15% | [2] 3.65% | [3] 3.95% | [4] 0.7% | [5] -4% | [6] -16.8%

CC(=O)OC(C(=O)Nc1ccc(Br)cc1)c1ccccc1 (stereo not given)
inactive: [1] 4.7% | [2] -3.95% | [3] -4.75% | [4] -35.5% | [5] 11.6% | [6] -6.65%

OCC(O)C(O)C(O)CN=Cc1ccccc1O (stereo not given)
inactive: [1] -7.45% | [2] -2.25% | [3] 10.4% | [4] -7.8% | [5] -1.15% | [6] 12.3%

C=C(C(=C)N1N=NC2C3CCC(C3)C21)N1N=NC2C3CCC(C3)C21 (stereo not given)
inactive: [1] -5.9% | [2] -15.9% | [3] 10.3% | [4] 7.15% | [5] -4.75% | [6] -7.95%

C(=N\N=C\c1ccccc1)/c1ccccc1
inactive: [1] 14.7% | [2] 4.65% | [3] 3.5% | [4] -52.5% | [5] -1.15% | [6] 16.6%

O=C(N/C(=C\c1ccccc1)C(=O)N1CCNCC1)c1ccccc1
inactive: [1] -1% | [2] 5.3% | [3] 0.65% | [4] -26.8% | [5] 1.15% | [6] 9.65%

O=C(CCCC(=O)Nc1ccccc1)Nc1ccccc1
inactive: [1] -9.35% | [2] -6.9% | [3] -1.55% | [4] -35.2% | [5] -14.1% | [6] -15.7%

CC(=O)c1sc(Nc2ccc(S(=O)(=O)Nc3nc(C)cc(C)n3)cc2)nc1C
inactive: [1] 15.6% | [2] -0.75% | [3] 8.9% | [4] 31.3% | [5] -11.7% | [6] -10.1%

CC(Oc1ccc(Br)cc1Br)C(=O)O (stereo not given)
inactive: [1] 4.1% | [2] -16.2% | [3] 1.2% | [4] 23.2% | [5] -14.5% | [6] 19.1%

c1cncc(CCc2ccncc2)c1
inactive: [1] -18.9% | [2] -60.9% | [3] -27.2% | [4] 12.3% | [5] -14.2% | [6] 18.6%

CC(=O)N1CN2C(=O)CCC2c2ccccc21 (stereo not given)
inactive: [1] -7.85% | [2] 1.4% | [3] -14.2% | [4] 9.25% | [5] -21.5% | [6] -48.2%

CC(=O)C(C)c1nc(=S)[nH]c(=S)[nH]1 (stereo not given)
inactive: [1] 11.4% | [2] 12.2% | [3] 22.4% | [4] 9.1% | [5] -1.35% | [6] 4.85%
